What was measured:
[1] = molecular target: Ribosomal protein S6 kinase alpha-6 (Homo sapiens) (UniProt Q9UK32); settings: at 1 µM;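 also: each value is a mean inhibition of RSK4 from a GSK PKIS panel screen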
[2] = molecular target: T1, Serine/threonine-protein kinase Sgk1 (Homo sapiens) (UniProt O00141); settings: at 0.1 µM
T1 sequence (whole entry): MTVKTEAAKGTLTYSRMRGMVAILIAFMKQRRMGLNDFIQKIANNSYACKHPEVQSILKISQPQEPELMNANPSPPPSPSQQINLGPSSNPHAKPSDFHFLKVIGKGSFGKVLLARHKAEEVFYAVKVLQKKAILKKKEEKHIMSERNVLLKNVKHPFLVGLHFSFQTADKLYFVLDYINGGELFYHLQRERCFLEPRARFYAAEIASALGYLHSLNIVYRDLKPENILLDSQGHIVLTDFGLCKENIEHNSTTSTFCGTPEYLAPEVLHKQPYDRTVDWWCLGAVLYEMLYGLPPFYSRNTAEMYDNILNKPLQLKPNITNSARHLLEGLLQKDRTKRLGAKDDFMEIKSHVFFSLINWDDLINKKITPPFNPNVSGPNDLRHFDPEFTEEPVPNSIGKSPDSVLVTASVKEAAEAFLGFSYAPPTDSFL

[3] = molecular target: T1, Serine/threonine-protein kinase Sgk1 (Homo sapiens); settings: at 1 µM
[4] = molecular target: T2, Serine/threonine-protein kinase Sgk2 (Homo sapiens) (UniProt Q9HBY8); settings: at 0.1 µM
T2 sequence (whole entry): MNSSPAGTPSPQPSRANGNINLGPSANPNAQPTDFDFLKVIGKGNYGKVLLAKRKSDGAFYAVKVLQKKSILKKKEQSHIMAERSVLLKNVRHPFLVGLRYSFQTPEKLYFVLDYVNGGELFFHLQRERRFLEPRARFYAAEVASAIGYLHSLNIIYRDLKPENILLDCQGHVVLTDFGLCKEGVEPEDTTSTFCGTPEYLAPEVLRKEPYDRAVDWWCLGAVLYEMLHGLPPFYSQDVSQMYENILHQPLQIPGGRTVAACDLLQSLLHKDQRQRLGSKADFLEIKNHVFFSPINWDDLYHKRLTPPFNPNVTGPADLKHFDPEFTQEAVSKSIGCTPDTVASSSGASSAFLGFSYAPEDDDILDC

[5] = molecular target: T2, Serine/threonine-protein kinase Sgk2 (Homo sapiens); settings: at 1 µM
[6] = molecular target: T3, Serine/threonine-protein kinase Sgk3 (Homo sapiens) (UniProt Q96BR1); settings: at 0.1 µM
T3 sequence (whole entry): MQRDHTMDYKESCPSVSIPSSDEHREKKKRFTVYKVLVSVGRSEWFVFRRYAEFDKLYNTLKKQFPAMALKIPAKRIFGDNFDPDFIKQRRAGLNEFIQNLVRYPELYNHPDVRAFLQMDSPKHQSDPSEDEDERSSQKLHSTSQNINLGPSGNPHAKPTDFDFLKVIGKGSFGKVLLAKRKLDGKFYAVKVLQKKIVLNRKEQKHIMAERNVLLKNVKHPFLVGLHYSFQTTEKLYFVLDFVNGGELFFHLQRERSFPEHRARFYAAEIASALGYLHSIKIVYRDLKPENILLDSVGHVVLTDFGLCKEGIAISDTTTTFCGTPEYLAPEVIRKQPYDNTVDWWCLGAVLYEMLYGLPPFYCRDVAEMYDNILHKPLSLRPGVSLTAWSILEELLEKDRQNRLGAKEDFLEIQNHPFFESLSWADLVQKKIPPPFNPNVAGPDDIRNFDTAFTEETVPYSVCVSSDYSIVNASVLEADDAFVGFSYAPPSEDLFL

[7] = molecular target: T3, Serine/threonine-protein kinase Sgk3 (Homo sapiens); settings: at 1 µM
[8] = molecular target: 5'-AMP-activated protein kinase catalytic subunit alpha-1 (Homo sapiens) (UniProt Q13131); settings: at 0.1 µM
[9] = molecular target: 5'-AMP-activated protein kinase catalytic subunit alpha-1 (Homo sapiens) (UniProt Q13131); settings: at 1 µM
[10] = molecular target: 5'-AMP-activated protein kinase catalytic subunit alpha-2 (Homo sapiens) (UniProt P54646); settings: at 0.1 µM
[11] = molecular target: 5'-AMP-activated protein kinase catalytic subunit alpha-2 (Homo sapiens) (UniProt P54646); settings: at 1 µM
[12] = molecular target: T4, NUAK family SNF1-like kinase 1 (Homo sapiens) (UniProt O60285); settings: at 0.1 µM
T4 sequence (whole entry): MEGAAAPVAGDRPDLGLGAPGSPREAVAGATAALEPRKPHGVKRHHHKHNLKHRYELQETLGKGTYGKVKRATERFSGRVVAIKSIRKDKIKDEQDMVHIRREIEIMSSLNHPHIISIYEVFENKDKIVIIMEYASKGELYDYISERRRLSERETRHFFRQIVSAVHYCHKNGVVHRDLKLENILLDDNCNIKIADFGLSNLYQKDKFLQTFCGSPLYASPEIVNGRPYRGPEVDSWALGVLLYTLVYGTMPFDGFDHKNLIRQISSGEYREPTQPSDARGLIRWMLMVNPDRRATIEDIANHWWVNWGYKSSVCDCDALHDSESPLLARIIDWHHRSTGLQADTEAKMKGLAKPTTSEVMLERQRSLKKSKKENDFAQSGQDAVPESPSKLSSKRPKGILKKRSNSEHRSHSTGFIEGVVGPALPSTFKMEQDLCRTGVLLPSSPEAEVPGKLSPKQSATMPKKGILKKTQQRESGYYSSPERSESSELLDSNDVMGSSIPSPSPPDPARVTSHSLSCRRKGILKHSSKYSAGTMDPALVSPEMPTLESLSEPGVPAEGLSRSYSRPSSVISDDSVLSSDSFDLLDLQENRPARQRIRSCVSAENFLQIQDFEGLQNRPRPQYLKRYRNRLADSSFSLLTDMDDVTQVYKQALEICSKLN

[13] = molecular target: T4, NUAK family SNF1-like kinase 1 (Homo sapiens); settings: at 1 µM
[14] = molecular target: T5, Serine/threonine-protein kinase BRSK1 (Homo sapiens) (UniProt Q8TDC3); settings: at 0.1 µM
T5 sequence (whole entry): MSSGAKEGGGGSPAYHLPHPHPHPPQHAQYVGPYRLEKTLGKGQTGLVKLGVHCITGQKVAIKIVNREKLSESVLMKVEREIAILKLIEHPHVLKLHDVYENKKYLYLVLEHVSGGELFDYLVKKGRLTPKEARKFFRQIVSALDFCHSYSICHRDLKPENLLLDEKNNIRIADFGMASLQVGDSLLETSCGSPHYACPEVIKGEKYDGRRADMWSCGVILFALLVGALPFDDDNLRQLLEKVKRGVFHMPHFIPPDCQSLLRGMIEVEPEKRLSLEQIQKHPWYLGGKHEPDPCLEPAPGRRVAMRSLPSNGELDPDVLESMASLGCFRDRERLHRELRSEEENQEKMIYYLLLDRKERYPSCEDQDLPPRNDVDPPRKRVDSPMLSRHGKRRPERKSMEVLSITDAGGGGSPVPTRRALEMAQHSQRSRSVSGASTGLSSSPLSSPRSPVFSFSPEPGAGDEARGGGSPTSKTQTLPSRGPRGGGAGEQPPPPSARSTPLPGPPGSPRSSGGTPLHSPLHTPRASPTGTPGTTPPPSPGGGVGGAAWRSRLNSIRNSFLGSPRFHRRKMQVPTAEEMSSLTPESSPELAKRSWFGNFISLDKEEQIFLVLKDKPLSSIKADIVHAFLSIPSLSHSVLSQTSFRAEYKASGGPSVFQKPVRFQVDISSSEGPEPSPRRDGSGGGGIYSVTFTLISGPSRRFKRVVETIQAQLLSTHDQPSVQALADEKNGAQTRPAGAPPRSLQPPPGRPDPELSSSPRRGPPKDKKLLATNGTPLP

[15] = molecular target: T5, Serine/threonine-protein kinase BRSK1 (Homo sapiens); settings: at 1 µM
[16] = molecular target: T6, Serine/threonine-protein kinase BRSK2 (Homo sapiens) (UniProt Q8IWQ3); settings: at 0.1 µM
T6 sequence (whole entry): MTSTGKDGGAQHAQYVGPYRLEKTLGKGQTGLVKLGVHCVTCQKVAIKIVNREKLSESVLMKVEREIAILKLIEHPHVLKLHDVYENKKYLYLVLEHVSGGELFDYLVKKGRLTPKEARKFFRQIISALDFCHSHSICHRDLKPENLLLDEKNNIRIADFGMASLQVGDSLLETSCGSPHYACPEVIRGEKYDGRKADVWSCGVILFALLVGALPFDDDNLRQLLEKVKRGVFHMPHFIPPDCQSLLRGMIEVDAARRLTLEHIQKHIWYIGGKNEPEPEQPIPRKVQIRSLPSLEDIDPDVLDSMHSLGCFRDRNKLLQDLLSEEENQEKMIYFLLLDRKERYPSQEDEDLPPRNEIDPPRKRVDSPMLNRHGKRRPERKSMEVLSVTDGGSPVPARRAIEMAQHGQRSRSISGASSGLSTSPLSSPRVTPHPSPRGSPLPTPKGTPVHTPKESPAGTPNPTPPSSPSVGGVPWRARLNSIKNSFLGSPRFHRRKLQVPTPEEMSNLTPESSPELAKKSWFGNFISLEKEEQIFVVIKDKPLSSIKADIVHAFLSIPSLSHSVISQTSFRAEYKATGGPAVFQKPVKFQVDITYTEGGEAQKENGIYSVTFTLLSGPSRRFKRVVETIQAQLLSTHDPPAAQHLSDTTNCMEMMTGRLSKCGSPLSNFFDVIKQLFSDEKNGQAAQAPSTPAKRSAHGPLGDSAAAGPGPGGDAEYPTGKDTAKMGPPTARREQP

[17] = molecular target: T6, Serine/threonine-protein kinase BRSK2 (Homo sapiens); settings: at 1 µM
[18] = molecular target: Calcium/calmodulin-dependent protein kinase type 1D (Homo sapiens) (UniProt Q8IU85); settings: at 0.1 µM
[19] = molecular target: Calcium/calmodulin-dependent protein kinase type 1D (Homo sapiens) (UniProt Q8IU85); settings: at 1 µM
[20] = molecular target: Calcium/calmodulin-dependent protein kinase type II subunit alpha (Homo sapiens) (UniProt Q9UQM7); settings: at 0.1 µM;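 also: reported values are averages (mean inhibition of CAMK2A)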
Sequence of Calcium/calmodulin-dependent protein kinase type II subunit alpha (Homo sapiens) (Q9UQM7 whole entry): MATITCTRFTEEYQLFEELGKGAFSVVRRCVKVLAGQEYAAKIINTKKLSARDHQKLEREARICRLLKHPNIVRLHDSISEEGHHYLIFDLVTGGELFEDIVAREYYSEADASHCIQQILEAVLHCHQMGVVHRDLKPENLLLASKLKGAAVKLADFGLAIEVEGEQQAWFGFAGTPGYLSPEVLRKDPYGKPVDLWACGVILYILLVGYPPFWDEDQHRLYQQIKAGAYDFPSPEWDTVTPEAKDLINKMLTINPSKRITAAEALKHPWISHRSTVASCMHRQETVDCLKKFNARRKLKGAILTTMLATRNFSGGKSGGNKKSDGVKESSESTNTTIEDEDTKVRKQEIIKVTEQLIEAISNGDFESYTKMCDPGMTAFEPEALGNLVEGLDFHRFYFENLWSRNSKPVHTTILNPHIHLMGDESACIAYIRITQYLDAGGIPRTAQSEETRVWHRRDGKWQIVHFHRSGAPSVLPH

Sequence of Ribosomal protein S6 kinase alpha-6 (Homo sapiens) (Q9UK32 whole entry): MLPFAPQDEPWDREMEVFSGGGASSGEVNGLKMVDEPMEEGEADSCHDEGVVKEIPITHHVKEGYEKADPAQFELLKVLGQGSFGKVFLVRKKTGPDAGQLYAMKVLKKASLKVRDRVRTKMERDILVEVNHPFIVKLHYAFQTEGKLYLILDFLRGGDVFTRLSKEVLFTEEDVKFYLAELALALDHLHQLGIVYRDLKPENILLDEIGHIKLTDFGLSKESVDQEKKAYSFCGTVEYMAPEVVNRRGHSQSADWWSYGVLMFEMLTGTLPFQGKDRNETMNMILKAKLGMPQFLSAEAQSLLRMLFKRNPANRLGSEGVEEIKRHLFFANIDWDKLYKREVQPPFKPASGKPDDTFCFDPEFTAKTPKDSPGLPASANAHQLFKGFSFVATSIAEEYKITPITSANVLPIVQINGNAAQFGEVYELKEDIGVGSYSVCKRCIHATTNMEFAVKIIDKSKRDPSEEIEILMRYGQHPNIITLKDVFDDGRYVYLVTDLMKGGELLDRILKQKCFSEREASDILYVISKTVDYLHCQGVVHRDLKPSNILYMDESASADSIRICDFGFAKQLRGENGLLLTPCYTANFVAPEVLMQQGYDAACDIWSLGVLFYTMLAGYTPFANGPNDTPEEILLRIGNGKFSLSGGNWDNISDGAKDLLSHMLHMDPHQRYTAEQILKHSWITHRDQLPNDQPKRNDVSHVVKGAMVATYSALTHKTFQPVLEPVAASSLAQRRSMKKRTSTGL
Sequence of Calcium/calmodulin-dependent protein kinase type 1D (Homo sapiens) (Q8IU85 whole entry, looked up): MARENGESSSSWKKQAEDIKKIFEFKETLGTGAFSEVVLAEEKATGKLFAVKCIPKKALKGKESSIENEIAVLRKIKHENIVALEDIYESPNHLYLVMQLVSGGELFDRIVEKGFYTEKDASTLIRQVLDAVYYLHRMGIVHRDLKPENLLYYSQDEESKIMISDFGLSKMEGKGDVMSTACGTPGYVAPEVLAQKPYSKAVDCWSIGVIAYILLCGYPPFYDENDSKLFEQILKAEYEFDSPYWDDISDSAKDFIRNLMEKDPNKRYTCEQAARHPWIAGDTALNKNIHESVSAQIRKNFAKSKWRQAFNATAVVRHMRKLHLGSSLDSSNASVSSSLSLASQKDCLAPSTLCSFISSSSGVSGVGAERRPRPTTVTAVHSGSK
Sequence of 5'-AMP-activated protein kinase catalytic subunit alpha-1 (Homo sapiens) (Q13131 whole entry, looked up): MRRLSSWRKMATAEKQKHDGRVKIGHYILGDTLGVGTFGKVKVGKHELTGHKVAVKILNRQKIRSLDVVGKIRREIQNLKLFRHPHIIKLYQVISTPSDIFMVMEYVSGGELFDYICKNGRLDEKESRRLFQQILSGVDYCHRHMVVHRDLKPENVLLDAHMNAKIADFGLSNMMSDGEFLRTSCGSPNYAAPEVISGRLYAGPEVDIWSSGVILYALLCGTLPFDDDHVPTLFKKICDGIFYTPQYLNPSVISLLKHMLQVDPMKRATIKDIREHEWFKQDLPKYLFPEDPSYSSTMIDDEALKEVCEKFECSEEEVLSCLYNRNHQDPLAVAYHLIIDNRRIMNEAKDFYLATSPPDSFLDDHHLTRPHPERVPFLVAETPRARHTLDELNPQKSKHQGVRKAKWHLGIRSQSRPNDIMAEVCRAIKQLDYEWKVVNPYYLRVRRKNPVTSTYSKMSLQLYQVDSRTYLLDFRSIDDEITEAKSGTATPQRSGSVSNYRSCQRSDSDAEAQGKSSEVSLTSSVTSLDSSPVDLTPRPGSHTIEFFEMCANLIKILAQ
Sequence of 5'-AMP-activated protein kinase catalytic subunit alpha-2 (Homo sapiens) (P54646 whole entry, looked up): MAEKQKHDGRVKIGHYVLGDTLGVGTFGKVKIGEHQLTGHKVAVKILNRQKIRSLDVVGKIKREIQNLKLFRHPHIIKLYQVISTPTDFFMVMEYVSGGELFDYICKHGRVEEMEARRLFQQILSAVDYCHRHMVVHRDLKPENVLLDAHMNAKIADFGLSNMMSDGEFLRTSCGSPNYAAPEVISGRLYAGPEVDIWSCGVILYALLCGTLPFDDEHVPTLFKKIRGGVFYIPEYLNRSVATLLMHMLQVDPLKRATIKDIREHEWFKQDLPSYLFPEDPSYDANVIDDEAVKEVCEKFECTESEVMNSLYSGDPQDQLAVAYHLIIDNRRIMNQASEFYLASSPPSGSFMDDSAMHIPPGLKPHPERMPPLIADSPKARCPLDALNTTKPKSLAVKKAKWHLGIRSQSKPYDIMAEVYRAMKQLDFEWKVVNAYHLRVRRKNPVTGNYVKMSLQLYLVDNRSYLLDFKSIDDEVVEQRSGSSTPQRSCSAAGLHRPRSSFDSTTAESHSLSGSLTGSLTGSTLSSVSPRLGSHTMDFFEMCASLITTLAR

SMILES	inhibition [1]	inhibition [2]	inhibition [3]	inhibition [4]	inhibition [5]	inhibition [6]	inhibition [7]	inhibition [8]	inhibition [9]	inhibition [10]	inhibition [11]	inhibition [12]	inhibition [13]	inhibition [14]	inhibition [15]	inhibition [16]	inhibition [17]	inhibition [18]	inhibition [19]	inhibition [20]
NC(=O)c1ccc2c(-c3ccnc(NCCCO)n3)c(-c3ccc(F)cc3)nn2c1	2.84%	2.62%	2.32%	4.31%	1.91%	2.16%	1.28%	2.28%	7.4%	3.45%	4.65%	2.9%	4.34%	2.91%	4.68%	2.27%	3.75%	-0.23%	1.6%	3.83%
COC(=O)Nc1nc2ccc(Oc3ccc(NC(=O)Nc4cc(C(F)(F)F)ccc4F)cc3)cc2s1	1.65%	0.33%	0.95%	-4.85%	0.53%	1.37%	1.57%	-0.71%	0.03%	0.72%	1.67%	-0.54%	-3.55%	-0.58%	0.34%	-0.27%	0.24%	0.5%	2.93%	-0.9%
COc1c(C(N)=O)cc(-c2ccc(Cl)cc2)cc1-c1ccc(S(N)(=O)=O)cc1	3.2%	0.41%	2.71%	5.14%	5%	1.37%	3%	1.83%	4.47%	7.86%	3.24%	0.82%	1.1%	3.28%	-0.57%	-0.02%	1.59%	0.45%	3.09%	3.01%
Cc1cc(O)cc(C)c1/C=C/c1cncc(C(N)=O)c1	1.18%	1.6%	2.14%	3.61%	3.1%	1.2%	1.31%	1.98%	1.85%	2.5%	3.4%	0.73%	2.46%	3.32%	15%	2.91%	9.42%	4.14%	1.23%	7.97%
COc1ccc(-c2nn3ncccc3c2-c2ccnc(Nc3ccc(F)c(F)c3)n2)cc1	1.98%	3.06%	9.35%	5.4%	7.74%	5.09%	6.1%	5.22%	9.36%	2.91%	6.49%	3.92%	5.51%	3.95%	7.79%	5.66%	7.14%	-0.12%	1.91%	3.21%
O=C(Nc1n[nH]c2nnc(-c3cccnc3)cc12)C1CC1	0.26%	0.71%	-0.17%	-0.62%	3.04%	-2.68%	-0.26%	-0.35%	0.39%	0.65%	0.41%	1.34%	0.53%	-0.56%	-3.34%	0.35%	1.6%	0.85%	0.89%	-1.44%
COc1cccc(-n2ncc3c(N/N=C/c4ccc(C(=O)NCCN(C)C)cc4)ncnc32)c1	6.67%	8.85%	47.9%	6.05%	40.1%	3.22%	3.92%	3.69%	12.3%	2.3%	14.5%	43.9%	77.2%	23.5%	67.2%	33.3%	72%	0.97%	5.99%	2.13%
